The whole screen tested about 3,600 compounds, of which about 900 (25%) were called active. How the calls were made is not given here. A selection follows. Entries with a potency or affinity are not part of this list.

For this assay, the target named is Protein Tat (Human immunodeficiency virus type 1 group M subtype B (isolate HXB2)) (UniProt P04608). Put plainly: HIV-1 Tat–TAR interaction blockers – biochemical, fluorescence polarization, FAM-labeled TAR RNA, counter-screen for Vif-APOBEC3G degradation inhibitor project, dose response (AID 1117361). The following applies: Tat-TAR RNA binding; series mostly up to 100 µM; inhibition: at the top concentration.
For `CCC(C)NC(=S)NNC(=O)c1ccc(C(C)(C)C)cc1` (centres undefined), the “inhibition” value was 13.7% (inactive).

On to `Cc1cc2c(=Cc3ccc(N(C)C)cc3)c3ccccc3n2[n+]1C`, for which the “inhibition” value was 10.3% (inactive).

With `Oc1cccc(/C=N/NC(=S)NCCN2CCOCC2)c1O`, the compound was called inactive.

On to `COc1cccc(C=Nc2cc(C(C)C)c(O)cc2C)c1O`, for which the result was inactive.

With `COc1cccc(CC(NC(C)=O)C(=O)NC2CCN(S(=O)(=O)c3ccc4ccccc4c3)CC2)c1` (centres undefined), the “inhibition” value is 4.73% (inactive).

Consider `COc1ccccc1N1CCN(CC(O)COCCOc2ccc(Br)cc2)CC1` (centres undefined), for which the “inhibition” value is 6.6% (inactive).

Take `CC(=O)Nc1ccc(C(=O)Nc2cccc(-c3cnc4ccccc4n3)c2)cc1`: the “inhibition” value was 9.9% (inactive).

For the compound `Cc1ccc(NC(=O)c2ccc(Cl)c(N3C(=O)C=CC3=O)c2)cc1`, the “inhibition” value is 8.87% (inactive).

`CC(=O)Nc1ccc(N/C=C/C(=O)C(C)(C)C)cc1`: the “inhibition” value was 3.38% (inactive).

`Cc1cc(C)c(C)c(OCCCOc2cccc3cccnc23)c1`: the compound was called inactive.

In the case of `Cc1nnc(SCC(=O)N2CCN(c3ccccc3)CC2)n1C1CC1`, the outcome was inactive.

In the case of `COC(=O)c1sccc1NC(=O)c1cc(-c2ccc(C)cc2C)nc2ccccc12`, the “inhibition” value is 3.41% (inactive).

For the compound `COc1ccc(/C=N/NC(=O)c2ccc3ccccc3c2)cc1OS(=O)(=O)c1ccc(NC(C)=O)cc1`, the “inhibition” value is 4.05% (inactive).

Regarding `O=C(CNC(=O)/C(=C\c1ccccc1)NC(=O)c1ccc(Br)cc1)OCc1ccccc1`, the “inhibition” value is 3.41% (inactive).

With `Cc1ccc(C(=O)N/C(=C/c2cccnc2)C(=O)NCc2ccco2)cc1`, the call was inactive.

Consider `O=C(NCC1CCCO1)c1ccc(CS(=O)(=O)Cc2ccc(F)cc2)o1` (centres undefined), for which the “inhibition” value was 2.03% (inactive).

Take `Cc1cc(C(F)(F)F)n2nc(C(=O)O)c(Cl)c2n1`: the “inhibition” value was 1.35% (inactive).

For `O=C1NC(=Nc2ccc(F)cc2)SC1Cc1ccc(F)cc1` (centres undefined), the result was inactive.

`COc1ccc(NC(=O)/C(C#N)=C\c2cc(C)n(-c3ccc(Oc4ccc([N+](=O)[O-])cn4)cc3)c2C)cc1`: the compound was called inactive.

On to `O=C(O)c1ccc(S(=O)(=O)c2ccc([N+](=O)[O-])cc2[N+](=O)[O-])cc1`, for which the result was inactive.

Turning to `CCCN(CCC)S(=O)(=O)c1cc(Br)cc2c1N(C(=O)CC)CC2`, the “inhibition” value was 4.05% (inactive).

Turning to `O=C1CCCC(NCCCCCCNC2=C([N+](=O)[O-])C(=O)CCC2)=C1[N+](=O)[O-]`, the call was inactive.

In the case of `CC(NCCO)C(=O)C12CC3CC(CC(C3)C1)C2` (centres undefined), the “inhibition” value was 2.03% (inactive).

On to `CN(C)S(=O)(=O)N1CCC(CCCC2CCN(S(=O)(=O)N(C)C)CC2)CC1`, for which the outcome was inactive.

`CN1CCN(c2nc(-c3cccnc3)nc3ccccc23)CC1`: the “inhibition” value is 6.08% (inactive).

With `C[C@@H]1NC(=O)[C@H](CCC(N)=O)NC(=O)c2cc([N+](=O)[O-])cc(I)c2NCCC[C@@H](C(N)=O)NC1=O`, the result was inactive.

Regarding `O=C(COC(=O)c1cc(=O)[nH]c2ccccc12)Nc1cccc(S(=O)(=O)N2CCOCC2)c1`, the outcome was inactive.

Take `CN(Cc1ccccc1)C(=O)c1cccc(N2C(=O)NC3CC2(C)Oc2ccccc23)c1` (centres undefined): the “inhibition” value was 1.36% (inactive).

Regarding `NC(=O)c1ccc(NC(=O)CSc2nc3ccccc3c(=O)n2CCCN2CCOCC2)cc1`, the “inhibition” value was 3.3% (inactive).

On to `CCCCCCn1c(SCC(=O)Nc2cc(C)on2)nc2ccccc2c1=O`, for which the “inhibition” value was 1.35% (inactive).

For the compound `Cc1sc(-c2ccccn2)nc1OC(=O)c1cccc(Cl)c1Cl`, the “inhibition” value is 1.35% (inactive).

Consider `CCCS(=O)(=O)N1CCCC(C(=O)NCCCOC(C)C)C1` (centres undefined), for which the “inhibition” value was 5.41% (inactive).

Turning to `CC(C)C(=O)Nc1nnc(Sc2ccc(N(C)C)cc2)s1`, the “inhibition” value was 22.3% (inactive).

Regarding `O=S(=O)(c1ccccc1)N1CCN(S(=O)(=O)N2CCCCC2)CC1`, the “inhibition” value is 2.05% (inactive).

Take `COc1cc(C(=O)OCC(=O)N2CCCC2)cc(OC)c1OC`: the “inhibition” value is 2.03% (inactive).

Regarding `Cc1ccccc1NC(=O)Cc1nc(COC(=O)Cc2ccccc2F)cs1`, the call was inactive.

As to `COc1ccc(S(=O)(=O)NNC(=O)c2sccc2-n2cccc2)cc1`, the result was inactive.

Regarding `COC(=O)CC1Oc2ccccc2N(Cc2ccccc2)C1=O` (centres undefined), the “inhibition” value was 6.08% (inactive).

Turning to `CCOC(=O)C1(Cc2ccc(OC)cc2)CCN(C(=O)c2cccc3nccnc23)CC1`, the compound was called inactive.

In the case of `O=C(CN1CCN(S(=O)(=O)c2ccc(F)cc2)CC1)Nc1cc(C(F)(F)F)ccc1Cl`, the “inhibition” value was 2.05% (inactive).

In the case of `O=C(Nc1cccc(C(F)(F)F)c1)c1cc(S(=O)(=O)N2CCCCC2)ccc1N1CCOCC1`, the result was inactive.

Regarding `Cc1cccc(Cc2nnc(CCC(=O)N(C)C3CCOC3)o2)c1` (centres undefined), the result was inactive.

For `Cc1noc(C)c1COC(=O)c1cccc(S(=O)(=O)N2CCCCCC2)c1`, the call was inactive.

Consider `O=C(NCc1cccs1)Nc1cccs1`, for which the “inhibition” value is 25.9% (inactive).

Take `c1ccc(CCc2nn3c(C4COc5ccccc5O4)nnc3s2)cc1` (centres undefined): the “inhibition” value was 0.33% (inactive).

For the compound `CCOc1ccc(N(CC(=O)NC2CCCCC2)S(=O)(=O)c2c(C)noc2C)cc1`, the “inhibition” value was 6.14% (inactive).

Take `CCOc1ccc(N(CC(=O)NCc2ccc(F)cc2)S(=O)(=O)c2c(C)noc2C)cc1`: the “inhibition” value is 4.09% (inactive).

Take `C=C(C)Cn1c(C)cc(C)c(S(=O)(=O)c2ccccc2C)c1=O`: the “inhibition” value is 6.82% (inactive).

Regarding `C/C(=C\C(=O)c1ccc(Br)cc1)N1CCCCC1`, the compound was called inactive.

As for `COc1cc(Br)c(CNc2cc(C)ccc2C)cc1OC`, the “inhibition” value was 3.01% (inactive).

On to `COc1ccc(NCc2nc3ccccc3n2CCOc2ccccc2)cc1`, for which the “inhibition” value was 24.6% (inactive).

Regarding `O=c1cc(OCc2ccccc2)cc[nH]1`, the outcome was inactive.

As for `COc1ccc(OCC(O)CNc2ccc(Br)cc2)cc1` (centres undefined), the “inhibition” value is 3.41% (inactive).

As for `NCCOc1ccccc1Cc1ccccc1`, the “inhibition” value was 4.09% (inactive).

On to `O=C(NC(=S)NCCN1CCOCC1)c1ccc(Cl)cc1Cl`, for which the “inhibition” value was 4.73% (inactive).

Take `CN(C1=C(NC(=O)c2ccc(Cl)cc2)C(=O)c2ccccc2C1=O)c1ccccc1`: the “inhibition” value was 7.5% (inactive).

`CC(=O)NCCC(=O)NCc1ccc(F)cc1`: the “inhibition” value was 4.73% (inactive).

`Cc1cccc(N2CCN(C(=O)c3ccncc3)CC2)c1C`: the “inhibition” value is 19.8% (inactive).

On to `CCOc1ccc(S(=O)(=O)N2CC(=O)Nc3ccccc32)cc1C#N`, for which the “inhibition” value was 4.34% (inactive).

In the case of `C=CCc1cc(/C=N\NC(=O)CSc2nnc(CCCc3ccc(OC)c(C)c3)o2)cc(OC)c1O`, the “inhibition” value is 2.05% (inactive).

In the case of `Cc1ccc(Nc2cnn(C34CC5CC(CC(CC(=O)O)(C5)C3)C4)c(=O)c2Cl)cc1C`, the “inhibition” value was 2.03% (inactive).

On to `CCOC(=O)CN1C(=O)C(Sc2n[nH]c(-c3ccccc3)n2)CCc2ccccc21` (centres undefined), for which the “inhibition” value is 8.11% (inactive).

Consider `NCCC(=O)N1c2ccccc2Sc2ccccc21`, for which the outcome was inactive.

Regarding `CCOc1cc(CNc2ccc(O)cc2)cc(Br)c1OCc1ccccc1F`, the “inhibition” value was 3.3% (inactive).

Take `COc1cccc(CNCCc2c[nH]c3ccccc23)c1OCc1ccccc1`: the “inhibition” value was 23.9% (inactive).

Take `CCOCC(O)CS(=O)Cc1ccccc1` (centres undefined): the outcome was inactive.

As to `CC(=NNC(=S)SCc1ccccc1)c1ccccn1`, the call was inactive.

For `Cc1cc(C)n2nc(C(=O)Nc3cccnc3)nc2n1`, the “inhibition” value was 4.73% (inactive).

`O=C(Nc1cccnc1)c1sc(Nc2ccccc2F)nc1-c1ccccc1`: the call was inactive.

`Cc1cc(NC(=O)CSc2nnc(-c3ccoc3C)n2N)no1`: the “inhibition” value was 8.78% (inactive).

For the compound `CCOC(=O)N1CCN(S(=O)(=O)c2ccc(F)c(C(=O)Nc3cc(C)cc(C)c3)c2)CC1`, the “inhibition” value was 3.41% (inactive).

Take `CC(C)OCCCNC(=O)CNC(=O)c1cccs1`: the compound was called inactive.

On to `COc1ccc(S(=O)(=O)N2CCN(C(=O)c3cc(C)on3)CC2)cc1`, for which the result was inactive.

On to `Cc1ccc(C(=O)/C=C/c2cc(C#N)n(C)c2C)cc1`, for which the compound was classed as inactive.

For `CCOC(=O)c1c(NC(=O)CSc2nncs2)sc(C)c1C`, the “inhibition” value is 2.73% (inactive).

As for `O=C1CCCC2=C1C(O)(C(F)(F)F)C(=O)N2Cc1ccccc1` (centres undefined), the “inhibition” value is 2.73% (inactive).

Consider `CCOC(=O)C1(C)NC(c2ccco2)C2C(=O)N(CC)C(=O)C21` (centres undefined), for which the compound was classed as inactive.

For `CCOC(=O)C1=C(C)n2c(s/c(=C/c3cccc([N+](=O)[O-])c3)c2=O)=NC1c1ccc(O)c(OC)c1` (centres undefined), the “inhibition” value is 8.11% (inactive).

`CCN(Cc1ccccc1)S(=O)(=O)c1ccc(C(=O)Nc2nnc(C3CC3)o2)cc1`: the “inhibition” value is 3.38% (inactive).

As to `COCCNC(=O)COc1ccc(Br)cc1Cl`, the outcome was inactive.

With `COc1ccc(-c2cc3ccc(OCc4nn[nH]n4)cc3oc2=O)cc1`, the “inhibition” value was 17.7% (inactive).

Consider `NC(=O)c1ccc(N2CCN(c3ncc(C(F)(F)F)cc3Cl)CC2)cc1`, for which the “inhibition” value is 12.4% (inactive).

On to `O=C(Cn1cc2c(n1)CCCC2)NCc1cccnc1`, for which the “inhibition” value is 3.41% (inactive).

Consider `COc1ccc(S(=O)(=O)N2CCC(C(=O)NCCC3=CCCCC3)CC2)cc1C`, for which the result was inactive.

For `O=C(/C=C/c1ccco1)c1cccnc1`, the “inhibition” value is 3.67% (inactive).

For the compound `Clc1ccc(-c2nnc(SCc3ccon3)o2)c(Cl)c1`, the “inhibition” value is 4.05% (inactive).

Consider `CCOC(=O)c1cccc(NC(=O)CCc2nc(-c3ccc(C)cc3)no2)c1`, for which the compound was classed as inactive.

Turning to `CCCOc1ccc(-c2nnn(CC(=O)OCC)n2)cc1`, the call was inactive.

For the compound `O=C1c2ccccc2C(=O)N1CCc1csc(-c2ccc(F)cc2)n1`, the “inhibition” value is 2.03% (inactive).

As to `O=C(O)Cn1c(O)c(C=Nc2ccccc2)sc1=S`, the “inhibition” value is 18.2% (inactive).

Turning to `Cc1cc(C)c(C)c(S(=O)(=O)N2C(=S)NC(=O)C2C(C)C)c1C` (centres undefined), the “inhibition” value is 0.68% (inactive).

Consider `Cc1cc(Oc2ccc(-c3ccccc3)cc2)n2ncnc2n1`, for which the “inhibition” value is 0.68% (inactive).

In the case of `CCn1c(SCC(=O)NCc2ccc3c(c2)OCO3)nnc1-c1cccs1`, the “inhibition” value is 0.68% (inactive).

Take `CCOC(=O)C/C(C)=N\Nc1ccc([N+](=O)[O-])cc1[N+](=O)[O-]`: the call was inactive.

As for `COc1cccc(CNCC(=O)Nc2ccc(N3CCOCC3)cc2)c1`, the compound was called inactive.

Consider `O=C(c1ccc(N2CCN(C3CC(=O)N(c4ccc(F)cc4)C3=O)CC2)cc1)c1cccnc1` (centres undefined), for which the compound was called inactive.

`CN(C)S(=O)(=O)c1ccc(NC(=O)N2CCN(c3cccc(C(F)(F)F)c3)CC2)cc1`: the “inhibition” value was 2.03% (inactive).

Consider `O=S(=O)(c1cccc(C(F)(F)F)c1)N1CCN(c2ccccc2)CC1`, for which the “inhibition” value was 0.68% (inactive).

On to `C=CCOc1c(Br)cc(CNn2nnnc2N)cc1OCC`, for which the “inhibition” value is 8.19% (inactive).

`O=C(O)CN1C(=O)COc2cc(S(=O)(=O)N3CCCC3)ccc21`: the “inhibition” value is 8.78% (inactive).

As to `O=C(c1cc(Cl)ccc1Cl)N1CCN(c2ccccn2)CC1`, the “inhibition” value was 2.7% (inactive).

As for `Clc1ccc(-c2cnc(Oc3ccccc3)nc2)cc1`, the compound was called inactive.

Consider `O=C(CNS(=O)(=O)c1ccc(Br)s1)N1CCCC1`, for which the “inhibition” value is 1.35% (inactive).

With `CCCCCC(=O)Nc1nnn(CCC)n1`, the “inhibition” value was 4.77% (inactive).

`Cc1ccc(-n2nc(-c3ccc(N)cc3)cc2N)cc1`: the “inhibition” value is 15% (inactive).

`Cc1ccc(S(=O)(=O)Nc2cc(NC(=O)CN3CCOCC3)ccc2Cl)cc1`: the compound was classed as inactive.

With `CCOCC(=O)Nc1ccc(C)c(Cl)c1`, the “inhibition” value is 8.19% (inactive).

Regarding `CCOC(=O)N1CCN(C(=O)c2cnn(-c3ccccc3)c2NC(=O)c2ccccc2F)CC1`, the outcome was inactive.

`Cc1ccc(C=Nc2ccccc2C(N)=O)s1`: the result was inactive.
